The values that follow come from PubChem BioAssay AID485346 (Sanford-Burnham Center for Chemical Genomics, 2010).

The campaign covered roughly 330,000 compounds. About 10,000 (3%) were called active. This is one part of a sample in which actives are shown more often than they occur. A number with no mark means an inactive call.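 The calls were made as follows: active = inhibition of at least 50% at 8 µM in the primary screen; inactive = the rest.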

Chain of Protein Mdm4 (Homo sapiens) + E3 ubiquitin-protein ligase Mdm2 (Homo sapiens) (O15151 whole entry, looked up): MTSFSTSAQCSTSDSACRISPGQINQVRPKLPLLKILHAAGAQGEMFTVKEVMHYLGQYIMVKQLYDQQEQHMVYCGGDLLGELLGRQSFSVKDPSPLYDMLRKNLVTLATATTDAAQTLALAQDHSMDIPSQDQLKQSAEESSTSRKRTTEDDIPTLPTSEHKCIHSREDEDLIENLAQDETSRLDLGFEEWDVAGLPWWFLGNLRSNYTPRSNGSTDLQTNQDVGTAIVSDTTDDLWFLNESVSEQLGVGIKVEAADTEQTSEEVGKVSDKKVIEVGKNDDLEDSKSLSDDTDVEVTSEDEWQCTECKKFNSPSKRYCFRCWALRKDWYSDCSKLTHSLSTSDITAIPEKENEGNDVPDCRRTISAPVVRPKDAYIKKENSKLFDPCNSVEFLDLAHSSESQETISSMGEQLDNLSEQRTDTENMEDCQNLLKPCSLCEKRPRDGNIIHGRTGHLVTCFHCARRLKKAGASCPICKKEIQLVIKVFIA
Chain of Protein Mdm4 (Homo sapiens) + E3 ubiquitin-protein ligase Mdm2 (Homo sapiens) (Q00987 whole entry, looked up): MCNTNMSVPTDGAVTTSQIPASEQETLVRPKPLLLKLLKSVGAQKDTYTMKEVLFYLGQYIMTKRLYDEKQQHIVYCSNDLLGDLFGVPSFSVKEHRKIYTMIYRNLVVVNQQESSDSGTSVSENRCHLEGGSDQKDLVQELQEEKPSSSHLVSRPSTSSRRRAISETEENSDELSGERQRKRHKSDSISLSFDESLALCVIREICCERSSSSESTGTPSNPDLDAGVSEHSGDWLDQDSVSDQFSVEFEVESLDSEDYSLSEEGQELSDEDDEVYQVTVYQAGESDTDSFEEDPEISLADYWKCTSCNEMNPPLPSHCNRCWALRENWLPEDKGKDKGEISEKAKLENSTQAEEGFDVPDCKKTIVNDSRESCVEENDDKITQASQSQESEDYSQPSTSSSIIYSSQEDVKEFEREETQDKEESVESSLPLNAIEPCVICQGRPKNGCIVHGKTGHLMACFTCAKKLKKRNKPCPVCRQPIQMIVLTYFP

This assay addresses Protein Mdm4 (Homo sapiens) + E3 ubiquitin-protein ligase Mdm2 (Homo sapiens) (UniProt O15151+Q00987). Briefly: inhibitors of human Mdm2-MdmX association, primary screen, cell-based, luminescence, split luciferase, SaOS-2, uHTS (AID 485346). The following applies: SaOS-2 split-luciferase Mdm2/MdmX complementation, at 8 µM, hits give high values.
For the compound `CC(C)(C)OC(=O)C[C@H]1C/C=C\C[C@@H](CC(=O)N[C@H](CO)Cc2ccccc2)C(=O)NC[C@@H](c2ccccc2)OC1=O`, the inhibition was 9.47%. With `CC1(C)CCSC(/C=C/c2ccccc2)=N1`, the inhibition is 85.2% (active). Under `CC(=O)c1cc(NC(=O)c2ccccc2)c(=O)oc1/C=C/N(C)C` stands -7.04%; under `CCC(C(=O)NCc1cccnc1)n1nc(C)c2sc3ccccc3c2c1=O` (stereo not given), 20.9%. Under `CCCCN1C(=S)NC[C@@H]1C(C)CC` (stereo not given in full) stands -2.44%. Under `Fc1ccc(-c2ccc(CNCc3ccccn3)o2)cc1Cl` stands 1.76%; under `Oc1c(Br)cccc1/C=N/Nc1c(F)c(F)c(F)c(F)c1F`, 82.4% (active); under `CC(Oc1cccc(Cl)c1)C(=O)NC1CC(C)(C)NC(C)(C)C1` (stereo not given), 12.5%. As to `O=C(COC(=O)/C=C/c1ccc(Br)o1)Nc1cccc(S(=O)(=O)N2CCOCC2)c1`, the inhibition is 26.4%. For `COC(=O)Nc1ncc(CN2C(=O)c3ccccc3C2=O)s1`, the inhibition is 12.4%. With `N#CC1(NC(=O)COC(=O)CSc2ccc(F)cc2)CCCCC1`, the inhibition is 6.22%. On to `CC(=N\NC(=O)c1cc(Br)ccc1O)/C(=N/O)C(=O)Nc1ccccc1`, for which the inhibition was 36.7%. Under `COc1ccc(CCNC(=O)CSc2nc(C)nc3c2oc2ccccc23)cc1OC` stands -0.689%; under `O=C(c1cccc(S(=O)(=O)N2CCCC2)c1)N(Cc1ccco1)C1CCS(=O)(=O)C1` (stereo not given), 10.9%. As for `Cc1ccc(OCCCC(=O)Nc2ccc3c(c2)OCCO3)cc1`, the inhibition was 17%. With `Cc1ccccc1-c1ccc(Nc2ccc(C(=O)N3CCOCC3)cc2)nn1`, the inhibition is 0.851%. Regarding `CC1C(=O)C(C)C(c2ccc(O)cc2)NC1c1ccc(O)cc1` (stereo not given), the inhibition is -1.09%. Take `O=C(CN1CCN(C2CCCCC2)CC1)Nc1ccccc1N1CCCCC1`: the inhibition is 20%. Turning to `O=C(Cc1ccc2c(c1)CCCC2)Nc1ccccc1Cl`, the inhibition is -28.4%. Under `O=C(N[C@@H](Cc1ccccc1)C(=O)OCc1ccccc1)c1nc[nH]c1C(=O)NC1CCNCC1` stands 20.5%; under `CC(=O)N1CCN(C(=O)Nc2cccc(C(F)(F)F)c2)CC1`, -7.17%; under `CCCCCCC(=O)N(O)C1CC(=O)N(c2ccccc2)C1=O` (stereo not given), 61.2% (active). Under `CC(=O)Nc1ccc(S(=O)(=O)Nc2nc3n(n2)C(c2ccccc2)CC(=O)N3)cc1` (stereo not given) stands 12.5%; under `CCCCOc1ccc(C(=O)N/C(=C/C=C/c2ccccc2)C(=O)N2CCOCC2)cc1`, -5.91%. For the compound `CC1(C)S[C@@H]2[C@H](NC(=O)COc3ccccc3)C(=O)N2C1C(=O)OCc1ccccc1` (stereo not given in full), the inhibition is -0.93%. Under `CCOc1cc(NC(=S)NCc2ccco2)c(OCC)cc1NC(=O)c1ccco1` stands 9.15%. As for `O=C(CN1C(=O)c2ccccc2S1(=O)=O)NC1CCCCC1`, the inhibition is 12.3%. As for `COc1cc(N=Cc2c(O)c3ccccc3oc2=O)c(OC)cc1Cl`, the inhibition is 20.6%.

`CC(C)c1nnc(NC(=O)C2CC(=O)N(CCc3ccc(F)cc3)C2)s1` (stereo not given): the inhibition was -16.4%.

For the compound `OC(COc1ccc(F)cc1Cl)CN1CCc2ccccc2C1` (stereo not given), the inhibition is -9.27%.

As for `C[C@@H]1CC[C@]2(O[C@@H](CCO)C[C@H](O)[C@H]2O)O1`, the inhibition was 16.3%. For `O=C(OC1CCOC1=O)c1ccc(-c2nc3ccccc3s2)s1` (stereo not given) the value was -9.1%; for `COc1ccc(C2C(C#N)=C(N)Oc3cc(N)ccc32)cc1OC` (stereo not given), 50.9% (active); for `COc1ccc(-c2nn(-c3ccccc3)cc2/C=N/Nc2ccccn2)cc1OC`, 34.3%. Turning to `COc1ccc(CCNCC(O)Cn2ccc3ccccc32)cc1OC` (stereo not given), the inhibition is 11.5%. Under `CC1(C)C[C@H]2C3=CCC4[C@@]5(C)CC[C@H](O)[C@](C)(CO)C5CC[C@@]4(C)[C@]3(C)C[C@@H](O)[C@@]2(CO)[C@@H](O)[C@@H]1O` (stereo not given in full) stands 17.8%; under `CCOC(=O)N1CCC(N2Cc3cccc(C(=O)Nc4c(C)cccc4CC)c3C2=O)CC1`, 12.5%; under `Cc1cc(C)nc(SCC(=O)c2ccc(Cl)cc2)n1`, 9.88%. Consider `CN(c1ccccc1)S(=O)(=O)c1ccc(C(=O)N2CCN(c3ccccc3Cl)CC2)cc1`, for which the inhibition is 28.8%.

As for `COc1ccc(-c2cc(-c3ccc(N)cc3)nc(N)c2C#N)cc1OC`, the inhibition was 32.6%. Take `Cc1csc(NC(=O)c2ccc(C)s2)n1`: the inhibition was -81.3%. In the case of `N#Cc1c(N)nc2c3c(sc(=N)c2c1N)NC(=O)CC3c1ccccc1Cl` (stereo not given), the inhibition is 68.7% (active). Regarding `COc1ccc(-c2cc(C3CCN(c4ncccc4[N+](=O)[O-])CC3)[nH]n2)cc1`, the inhibition is 56.4% (active). Under `O=C1NC[C@@H](c2ccccc2)OC(=O)[C@H](Cc2ccc(F)cc2)CC/C=C/C[C@H]1CC(=O)N(CCO)Cc1ccccc1` stands 59.7% (active); under `N#Cc1nc(-c2cccc3ccccc23)oc1N`, 23%. As to `CCN1CCN(c2nc(Nc3cc(OC)ccc3OC)nc(Nc3cc(OC)ccc3OC)n2)CC1`, the inhibition was 56.2% (active). For the compound `CCCCN(C(=O)C1=NN(c2cc(C)ccc2C)C(=O)CC1)c1c(N)n(CCC)c(=O)[nH]c1=O`, the inhibition is 4.43%. For `O=c1c2cc(Br)ccc2nc(-c2cccc(Cl)c2)n1O` the value was 40.4%; for `COc1ccccc1C(=O)NCC(=O)NCCSc1ccc(Br)cc1`, 12.7%; for `OCCNc1nc(Nc2ccc(Cl)c(Cl)c2)nc2ccccc12`, 80.6% (active). For `OCCCNC(c1ccccc1)c1ccc(O)cc1` (stereo not given) the value was 4.25%; for `COc1ccccc1-n1nnnc1S(=O)(=O)Cc1ccc(Cl)cc1`, 99.3% (active).

As for `CC1Cc2ccccc2N1S(=O)(=O)c1cccc(C(=O)NCC(c2ccco2)N2CCCC2)c1` (stereo not given), the inhibition was 6.48%. Consider `CCN(CCCNC(=O)C1CCN(S(=O)(=O)c2cnc[nH]2)CC1)c1ccccc1`, for which the inhibition was 37.3%.

Regarding `C=CCn1c(SCC(=O)NCC2CCCO2)nc2sc(C)c(C)c2c1=O` (stereo not given), the inhibition is 2.91%. In the case of `COc1ccc(CN2CN(C(C)C)CSC2=S)cc1`, the inhibition was 63.7% (active).

As for `CC(Oc1ccc2c(-c3ccccc3)cc(=O)oc2c1)C(=O)NC(Cc1c[nH]c2ccccc12)C(=O)O` (stereo not given), the inhibition is 15.6%. In the case of `CC1=C(C(N)=O)C(c2ccc(F)cc2)n2nc(CCCO)nc2N1` (stereo not given), the inhibition is 1.82%. Under `Cc1ccc(C(=O)Nc2sc(Cc3ccc4c(c3)OCO4)c(C)c2C(N)=O)cc1` stands 75.3% (active); under `COc1ccccc1C(=O)COC(=O)CSCC(=O)Nc1cc(C)on1`, 9.62%; under `S=C1SCN(CCN2CCOCC2)CN1Cc1ccccc1`, 19%. With `C/C(=N\N(C)C)c1ccc(OCCOc2ccc([N+](=O)[O-])cc2)cc1`, the inhibition was -8.83%.

For the compound `Cc1cc(C)cc(NC(=S)NCc2ccc(F)cc2)c1`, the inhibition was -4.57%. For `O=C1c2ccccc2C(=O)C1c1ccccc1F` the value was -3.2%. For `CC(C)c1cc(C(=O)O)n[nH]1` the value was 5.75%; for `O=C(NC(=O)c1ccccc1N1CCCCC1)Nc1ccc(Br)cc1`, 51.5% (active); for `CN(C(=O)c1cccc(NC(=O)Cc2ccc([N+](=O)[O-])cc2)c1)C1CCC1`, 15.3%. Take `Cc1cccc(NC(=O)c2nnn(-c3cccc(C(F)(F)F)c3)c2N)c1`: the inhibition was 8%. For the compound `COc1ccc(-c2cc(C(F)(F)F)nc(S(C)(=O)=O)n2)cc1OC`, the inhibition is 94.6% (active). Under `CC(C)(C)n1ncc2c(=O)n(Cc3c(Cl)cccc3Br)cnc21` stands 10.5%; under `Cc1ccc(N=C2NC(=O)/C(=C/C=C/c3ccco3)S2)cc1C`, 7.92%; under `CCOC(=O)c1c(-c2ccc(C)cc2C)csc1NC(=O)CSc1nnnn1C`, 73.7% (active). As for `Cc1ccc2nc(-c3ccc(Br)cc3)cn2c1`, the inhibition was 61.7% (active). As to `NNC(=O)c1nnn(-c2nonc2N)c1CN1CCCC1`, the inhibition was 4.39%. Regarding `CC(NC(=O)Nc1ccccc1)C(c1cccs1)N1CCN(c2ccccc2)CC1` (stereo not given), the inhibition is 58.6% (active). Regarding `O=C(O)CC12CC3CC(C1)CC(n1ncc(NCc4ccc(F)cc4)c(Cl)c1=O)(C3)C2`, the inhibition was -8.77%.

As for `COC(=O)c1cc(OC)ccc1-c1ccc(OC)cc1`, the inhibition was 21.1%. Under `CCOn1c(=O)c(=O)n(O)c2ccccc21` stands 3.67%; under `Cc1ccc(CSc2nc3[nH]ncc3c(=O)[nH]2)cc1`, -38.4%; under `CCCC(=O)Nc1ccc(C(=O)N/N=C/c2ccc[nH]2)cc1`, 70.3% (active). `CN(C)CCCN(C(=O)c1ccc(S(=O)(=O)N2CCCCCC2)cc1)c1nc2cc3c(cc2s1)OCCO3`: the inhibition is 52.3% (active). Turning to `CC(=O)N1C(=O)/C(=C2\SC(=S)N(NC(=O)c3ccc(O)cc3)C2=O)c2ccccc21`, the inhibition was -4.31%.

Consider `CN(C)CCCSc1ccccc1NC(=O)/C=C/c1ccccc1`, for which the inhibition is -28.9%. Turning to `COc1cc(/C=N/NC(=O)Cc2ccccc2)cc(OC)c1OC`, the inhibition is 4.45%.

As for `Cc1cccc(CNS(=O)(=O)c2ccc(-c3cnc(C4CC4)o3)cc2)c1`, the inhibition was 35.8%. As for `Cc1ccc2nc(NC(=O)C3CSC4(C)CCC(=O)N34)sc2c1` (stereo not given), the inhibition was 11.9%.

Consider `Fc1ccccc1Cn1cnc(NC(=S)NCCc2ccccc2)n1`, for which the inhibition was 45.1%.

Regarding `Cc1cccc(NC(=S)NCc2ccc3[nH]c4c(c3c2)CCCC4)c1`, the inhibition was 63.6% (active). Consider `CC(C)CN(CC(C)C)CC(O)CN(c1ccccc1)S(=O)(=O)c1ccccc1[N+](=O)[O-]` (stereo not given), for which the inhibition was 31.5%. As to `COc1ccc(-n2c(O)c(C=NCC(c3ccco3)N3CCCC3)c3ccccc3c2=O)cc1OC` (stereo not given), the inhibition was 15.6%. For `Cc1noc(C)c1S(=O)(=O)Nc1ccc(C(=O)N2CCN(c3ccc(F)cc3)CC2)cc1`, the inhibition is 16.2%. For `Cc1ccc(S(=O)(=O)CC(=O)Nc2nnc(C)s2)cc1`, the inhibition is 7.87%.

As to `O=C(N/N=C/c1ccc(Cl)cc1)c1nc2ccc([N+](=O)[O-])cc2c(=O)[nH]1`, the inhibition is 6.69%. For the compound `Cc1cccn2c(=O)c3cc(C#N)c(=O)n(CCCN4CCOCC4)c3nc12`, the inhibition was 16%. Turning to `COc1ccc(OCC(=O)Nc2ccc(NC(=O)c3ccco3)c(C)c2)cc1`, the inhibition is -0.739%.

A word on the inhibition: it is the drop in the measured response relative to a control, in per cent.
